Source: PubChem BioAssay
Activity calls are given as the source filed them. Unless noted, how the calls were made is not given here.

Assays:
[1] = target: Alpha-bungarotoxin (Bungarus multicinctus) (UniProt P60615); experiment: alpha-bungarotoxin binders on microarray, profiling panel, artefact control for SMM control protein annotation, biochemical, small-molecule microarray, Alexa647 label, 635/667 nm fluorescence (AID 1117); settings: alpha-BTX-A647 binding fluorescence, higher = more signal
[2] = target: E3 ubiquitin-protein ligase XIAP (Homo sapiens) (UniProt P98170); experiment: XIAP binders, primary screen, biophysical, small-molecule microarray, fluorescence 635 nm (AID 1181); settings: small-molecule microarray binding, higher = more signal;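 further: score merges 667 nm emission and signal to noise over triplicate slides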
[3] = system: XIP peptide (Xip251-270) binding; experiment: small-molecule binders of XIP peptide, primary screen, biochemical, small-molecule microarray, fluorescence 635/667 nm, 0.1 µg/mL protein (AID 1182); settings: fluorescent protein binding, 635 nm, higher = more signal, called active from +8 up or from −8 down
XIP peptide (Xip251-270) = experiment: small-molecule binders of XIP peptide, primary screen, biochemical, small-molecule microarray, fluorescence 635/667 nm, 0.5 µg/mL protein (AID 1183); settings: small-molecule microarray binding, fluorescence 635 nm; higher = more signal
[4] = Plasmodium falciparum growth inhibition, primary screen, strain 3D7, DAPI fluorescence, 100 nL (AID 1184);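 further: parasites grown inside human red blood cells in medium with human serum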; settings: P. falciparum 3D7 growth, 3 d, higher = more signal
[5] = target: Homeobox protein Hox-A13 (Mus musculus) (UniProt Q62424); experiment: inhibitors of HoxA13-DNA binding, primary screen, biochemical, fluorescence polarization, labeled oligonucleotide (AID 1185); settings: 15 min, higher = more signal, called active from +8 up or from −8 down
[6] = inhibitors of hydroxyurea-induced Chk1 phosphorylation, primary screen, imaging, HeLa, phospho-Chk1 antibody, percent positive cells (AID 1186); settings: hydroxyurea-induced phospho-Chk1 immunofluorescence imaging, higher = more signal
[7] = inhibitors of hydroxyurea-induced Chk1 phosphorylation, primary screen, imaging, HeLa, phospho-Chk1 nuclear intensity (AID 1187); settings: hydroxyurea-induced phospho-Chk1 immunofluorescence imaging, higher = more signal
[8] = P. aeruginosa biofilm formation inhibitors, primary screen, PAO1 strain, BacTiter-Glo luminescence, LB-PBS (AID 1144); settings: 12 h, higher = more signal
[9] = P. aeruginosa biofilm formation inhibitors, primary screen, strain PAO1, LB-PBS medium, absorbance 600 nm (AID 1176); settings: P. aeruginosa PAO1 growth/biofilm, A600, 12 h; higher = more signal

Alpha-bungarotoxin (Bungarus multicinctus), sequence (P60615 whole entry, looked up): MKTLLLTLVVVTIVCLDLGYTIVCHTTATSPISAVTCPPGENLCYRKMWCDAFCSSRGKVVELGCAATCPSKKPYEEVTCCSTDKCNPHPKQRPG
E3 ubiquitin-protein ligase XIAP (Homo sapiens), sequence (P98170 whole entry, looked up): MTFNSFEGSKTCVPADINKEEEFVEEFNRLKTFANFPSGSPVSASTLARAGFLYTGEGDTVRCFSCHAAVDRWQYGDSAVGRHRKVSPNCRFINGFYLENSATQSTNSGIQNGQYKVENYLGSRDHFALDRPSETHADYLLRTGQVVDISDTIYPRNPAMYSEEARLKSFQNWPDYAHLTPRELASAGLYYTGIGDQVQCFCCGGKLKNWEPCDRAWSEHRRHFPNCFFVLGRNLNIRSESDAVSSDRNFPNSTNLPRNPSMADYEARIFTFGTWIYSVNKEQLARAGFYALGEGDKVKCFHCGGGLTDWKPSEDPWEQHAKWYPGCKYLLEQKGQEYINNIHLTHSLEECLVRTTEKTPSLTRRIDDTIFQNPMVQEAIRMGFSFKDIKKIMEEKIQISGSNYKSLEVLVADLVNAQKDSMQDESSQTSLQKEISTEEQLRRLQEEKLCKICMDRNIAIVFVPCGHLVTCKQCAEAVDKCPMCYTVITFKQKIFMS
Homeobox protein Hox-A13 (Mus musculus), sequence (Q62424 whole entry, looked up): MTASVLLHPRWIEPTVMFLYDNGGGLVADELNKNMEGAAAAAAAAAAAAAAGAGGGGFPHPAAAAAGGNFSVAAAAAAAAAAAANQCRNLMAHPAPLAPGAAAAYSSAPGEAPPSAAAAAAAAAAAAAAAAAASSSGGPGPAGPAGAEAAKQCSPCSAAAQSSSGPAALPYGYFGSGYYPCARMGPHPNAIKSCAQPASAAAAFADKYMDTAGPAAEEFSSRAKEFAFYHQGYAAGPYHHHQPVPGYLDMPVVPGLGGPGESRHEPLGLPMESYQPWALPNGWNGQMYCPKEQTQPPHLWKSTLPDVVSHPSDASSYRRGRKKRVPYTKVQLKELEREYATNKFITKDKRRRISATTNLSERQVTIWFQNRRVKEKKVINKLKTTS

Row | SMILES | composite z-score [1] | composite z-score [2] | composite z-score [3] | composite z-score (XIP peptide (Xip251-270)) | z-score [4] | z-score [5] | z-score [6] | z-score [7] | z-score [8] | z-score [9]
1 | C=CC[C@@H](OC(=O)Nc1ccc(SC)cc1)c1ccc(OCCO)cc1 | -0.68 | -0.0773 | 1.08 (inactive) | -0.689 | 0.246 | -5.9 (inactive) | -0.0622 (inactive) | 0.593 (inactive) |  | 
2 | CC(C)CNC(=O)[C@@H]1c2ccccc2C(=O)N(Cc2ccc(OC(F)(F)F)cc2)[C@H]1c1ccc(CO)cc1 | 1.74 | 0.205 | 0.0114 (inactive) | 0.762 | -0.192 | -2.67 (inactive) | -0.919 (inactive) | -1.36 (inactive) |  | 
3 | COc1ccc(CCNC(=O)[C@@]2(Sc3ccc(C)cc3)CC(=O)N(Cc3ccccc3)[C@@H]2c2ccc(CO)cc2I)cc1 | 0.672 | 0.0623 | -0.281 (inactive) | -0.0462 | -1.01 | -1.1 (inactive) | 0.0564 (inactive) | 0.672 (inactive) |  | 
4 | CC(C)N1CC=CC23O[C@@H]4/C=C\CCCOC(=O)C4[C@H]2C(=O)N(CCCO)[C@@H]3C1=O (stereo partly drawn) | -2.18 | 0.0126 | 0.015 (inactive) | -0.556 | -0.723 | -4.49 (inactive) | -0.235 (inactive) | 0.101 (inactive) |  | 
5 | O=C1N(CCS(=O)(=O)c2ccccc2)Cc2ccccc2[C@@H]2OC(c3ccc(OCCCO)cc3)=N[C@]12Cc1ccccc1 | 2.73 | -0.121 | 1.73 (inactive) | 0.927 | -2.19 | 2.39 (inactive) | -0.354 (inactive) | 0.111 (inactive) |  | 
6 | C=CCN1C(=O)[C@@]2(O[C@@H](CCO)[C@H]([Si](C)(C)c3ccc(OC)cc3)[C@H]2C)c2cc(N3C(=O)c4cccc5cccc3c45)ccc21 | 1.21 | 0.0411 | 0.777 (inactive) | 0.714 | -2.57 | -2.8 (inactive) | -1.22 (inactive) | -0.751 (inactive) |  | 
7 | COc1ccc([Si](C)(C)[C@@H]2[C@@H](CCn3cc([C@H](O)c4ccccc4)nn3)O[C@]3(C(=O)N(C)c4c(Br)cc(C)cc43)[C@H]2C)cc1 | 0.178 | 0.382 | 0.512 (inactive) | 0.202 | -1.22 | -3.19 (inactive) | -0.973 (inactive) | -0.208 (inactive) |  | 
8 | C=CCNC(=O)[C@@H]1[C@H]2C(=O)O[C@H](c3ccccc3)[C@H](c3ccccc3)N2[C@H](c2ccc(O)cc2)[C@@]12C(=O)Nc1ccc(C#Cc3ccc(OC)cc3)cc12 | 2.75 | -0.0932 | 0.507 (inactive) | 0.543 | -0.107 | 0.296 (inactive) | -0.357 (inactive) | -0.426 (inactive) |  | 
9 | C=C(CCCC)/C(=C/C[C@H](OC(=O)c1ccncc1)c1ccc(CO)o1)c1cnc2ccccc2c1 | 1.8 | -0.105 | 0.291 (inactive) | 0.413 | -0.209 | -4.76 (inactive) | -0.762 (inactive) | -0.937 (inactive) |  | 
10 | C=CCOC(=O)[C@H]1[C@@H]2C(=O)O[C@@H](c3ccccc3)[C@@H](c3ccccc3)N2[C@@H](c2ccc(OCCOC(=O)[C@H]3C[C@H]4C(=O)N5CCC[C@H]5C(=O)N4[C@H]3c3cccc(OCCO)c3)cc2)[C@]12C(=O)Nc1ccccc12 | 1.64 | 0.298 | 1.33 (inactive) | 0.809 | -1.9 | 1.42 (inactive) | 0.217 (inactive) | 0.5 (inactive) |  | 
11 | C=CCC(OC(C)=O)[C@@H]1[C@@H](N(Cc2ccc(-c3ccccc3)cc2)C(=O)c2ccc(-c3ccccc3)cc2)c2cc(OCCCO)ccc2N1C(=O)c1ccc(-c2ccccc2)cc1 (stereo partly drawn) | 0.459 | -0.0102 | -0.959 (inactive) | -0.58 | -0.883 | -0.513 (inactive) | -0.293 (inactive) | 0.122 (inactive) |  | 
12 | COCCCNC(=O)[C@@]1(CCS(=O)(=O)c2ccccc2)N=C(c2ccc(OCCCO)cc2)O[C@H]1c1ccccc1CN=[N+]=[N-] | 2.42 | 0.0871 | 0.901 (inactive) | 0.67 | -2.68 | -1.88 (inactive) | -1.07 (inactive) | -1.61 (inactive) |  | 
13 | C=C1C=C(Br)C2(OCCCO2)[C@H]2OC12 (stereo partly drawn) |  | 0.0009 | -0.584 (inactive) | -0.135 | 1.19 | -1.06 (inactive) |  |  | -0.109 (inactive) | -0.233 (inactive)
14 | CC(C)NC(=O)[C@@H]1c2ccccc2C(=O)N(Cc2cc(F)cc(C(F)(F)F)c2)[C@H]1c1ccc(CO)cc1 | -0.948 | -0.174 | 0.873 (inactive) | -1.01 | -0.327 | -2.19 (inactive) | -0.121 (inactive) | 0.0894 (inactive) |  | 
15 | C=CCNC(=O)[C@@H]1[C@H]2C(=O)O[C@H](c3ccccc3)[C@H](c3ccccc3)N2[C@H](c2ccc(O)cc2)[C@@]12C(=O)Nc1ccccc12 | 1.33 | 0.276 | 0.768 (inactive) | 0.888 | -1.73 | -3.58 (inactive) | 0.21 (inactive) | 0.399 (inactive) |  | 
16 | CC(=O)NCCCC[C@@H]1NC(=O)[C@@H]2C[C@H](C(=O)O)[C@H](c3cccc(OCCO)c3)N2C1=O | 1.03 | -0.363 | 1.41 (inactive) | 1 | -0.313 | 0.294 (inactive) | -0.0079 (inactive) | 0.165 (inactive) |  | 
17 | C=CCN1C(=O)[C@@]2(O[C@@H](CCn3cc(CCO)nn3)[C@H]([Si](C)(C)c3ccc(OC)cc3)[C@H]2C)c2cc(NC(=O)c3ccc(OC)cc3)ccc21 | 1.54 | -0.168 | -0.025 (inactive) | 0.442 | -2.65 | -4.19 (inactive) | 1.09 (inactive) | 1.28 (inactive) |  | 

Row | SMILES | composite z-score [1] | composite z-score [2] | composite z-score [3] | composite z-score (XIP peptide (Xip251-270)) | z-score [4] | z-score [5] | z-score [6] | z-score [7] | z-score [8] | z-score [9]
18 | [N-]=[N+]=NCc1ccccc1C[C@]1(C(=O)NCc2ccccc2)N=C(c2ccc(OCCCO)cc2)O[C@H]1c1ccccc1 | 1.22 | 0.191 | 0.279 (inactive) | -0.172 | -2.32 | 1.43 (inactive) | -0.901 (inactive) | -0.877 (inactive) |  | 
19 | CC(C)C(=C=CC[C@@H](O)c1ccc(CO)o1)CCO | 0.205 | -0.0036 | 0.676 (inactive) | -0.514 | -0.0113 | -3.45 (inactive) | -0.969 (inactive) | -0.763 (inactive) |  | 
20 | C=C(COC)/C(=C/C[C@H](OC(C)=O)c1ccc(CO)o1)c1cnc2ccccc2c1 | 2.83 | 0.292 | 1.5 (inactive) | 0.807 | -0.649 | -4.41 (inactive) | -0.595 (inactive) | -0.669 (inactive) |  | 
21 | O=c1n(-c2ccccc2)c(=O)n2n1CC(COc1ccccc1)=C1[C@@H](CCc3ccccc3)OB(O)C[C@@H]12 | 1.17 | -0.144 | 1.45 (inactive) | -0.0257 | -1.02 | -6.66 (inactive) | -0.337 (inactive) | -0.175 (inactive) |  | 
22 | COC(=O)C(CC#Cc1ccc2c(c1)[C@]1(C(=O)N2)[C@H](C(=O)O)[C@H]2C(=O)O[C@H](c3ccccc3)[C@H](c3ccccc3)N2[C@@H]1c1ccc(OCCO)cc1)C(=O)OC | 3.51 | -0.207 | 1.68 (inactive) | 0.836 | -2.14 | -6.34 (inactive) | -0.192 (inactive) | 0.124 (inactive) |  | 
23 | COc1ccc([Si](C)(C)[C@H]2[C@H](CC(=O)N(CCO)Cc3ccccc3)O[C@@]3(C(=O)N(Cc4ccc(N5CCOC5=O)cc4)c4ccccc43)[C@@H]2C)cc1 | 1.02 | 0.144 | 1.01 (inactive) | 0.631 | -1.04 | -1.48 (inactive) | -0.0614 (inactive) | 0.0752 (inactive) |  | 
24 | C=CCC(OC(C)=O)[C@@H]1[C@@H](N(Cc2ccc(-c3cccc(C(F)(F)F)c3)o2)C(=O)c2ccc(-c3ccccc3)cc2)c2cc(OCCCO)ccc2N1C(=O)Cc1ccc(OC)cc1 (stereo partly drawn) | 0.497 | -0.0525 | 0.163 (inactive) | -0.653 | -0.809 | -0.497 (inactive) | -0.138 (inactive) | -0.0148 (inactive) |  | 
25 | C=C(COC)C(=O)CC[C@@H](OC(=O)c1ccccc1-c1ccccc1C(=O)O)c1cccc(OCCO)c1 | 1.02 | 0.109 | 0.43 (inactive) | -0.29 | -1.24 | -4.82 (inactive) | 0.273 (inactive) | -0.307 (inactive) |  | 
26 | C=CC[C@]1(C(=O)N2CCCCC2)COC(c2ccc(OCCCO)cc2)=N1 | -0.212 | -0.17 | 0.502 (inactive) | 0.54 | -2.13 | -4.15 (inactive) | -0.8 (inactive) | -1.06 (inactive) |  | 
27 | COCCCNC(=O)[C@@]1(C)c2ccccc2C(=O)N(Cc2cc(F)cc(C(F)(F)F)c2)[C@H]1c1ccc(CO)cc1 | -1.97 | 2.62 | -0.268 (inactive) | -1.16 | -0.753 | -2.01 (inactive) | -0.1 (inactive) | 0.802 (inactive) |  | 
28 | COCCCN1C(=O)[C@@]2(Cc3ccccc31)c1ccccc1C(=O)N(Cc1ccccc1Cl)[C@H]2c1ccc(CO)cc1 | -0.342 | -0.0699 | -0.31 (inactive) | 0.107 | -0.7 | -0.759 (inactive) | -0.83 (inactive) | -0.981 (inactive) |  | 
29 | COc1ccc([Si](C)(C)[C@@H]2[C@@H](CC(=O)N3CCC[C@H]3CO)O[C@]3(C(=O)N(Cc4ccc(I)cc4)c4ccccc43)[C@H]2C)cc1 | 1.31 | 0.0368 | 0.564 (inactive) | 0.534 | -2.17 | -2.86 (inactive) | -0.703 (inactive) | -0.413 (inactive) |  | 
30 | CCCCC(=C=CC[C@H](O)c1cccc(OCCO)c1)CCO | 0.629 | 0.0458 | 0.511 (inactive) | -0.97 | -1.01 | -2.75 (inactive) | -0.0801 (inactive) | -0.401 (inactive) |  | 
31 | O=C1O[C@@H](c2ccccc2)[C@@H](c2ccccc2)N2[C@@H](c3ccc(OCCO)cc3)[C@]3(C(=O)Nc4ccc(C#CC5(O)CCCCCC5)cc43)[C@@H](C(=O)NC[C@H](O)c3ccccc3)[C@H]12 | 2.42 | -0.304 | 0.673 (inactive) | 0.819 | -2.21 | -1.22 (inactive) | 0.0477 (inactive) | 0.343 (inactive) |  | 
32 | COC(=O)c1c(CC[C@@H](CO)NC(=O)Nc2ccc(OC)cc2)oc(C(=O)Cc2ccccc2)c1C(=O)OC | 0.655 | -0.0525 | 0.684 (inactive) | 0.678 | -0.83 | -4.5 (inactive) | 0.0211 (inactive) | 0.406 (inactive) |  | 
33 | C=C[C@H](OC)[C@@H](OC(=O)Nc1ccc(OC)cc1)c1ccc(OC)c(O)c1 | -2.08 | 0.0073 | 1.11 (inactive) | -1.18 | -0.294 | -2.75 (inactive) | 0.0254 (inactive) | 0.471 (inactive) |  | 
